Bioassay records deposited in PubChem BioAssay by several laboratories.
aSyn UTR inh – MLPCN primary screen, SNCA 5' untranslated region; alpha-synuclein 5'UTR reporter, inhibitor activity; inhibition, % (tested at 7.5 µM); actives 0.82% (n = 300,000); AID 1813; in the data active = inhibition above about 60%; inconclusive = no clear call, values can overlap the other calls;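 also: H4 neuroglioblastoma cells stably carrying SNCA 5'UTR luciferase fusion; 0% = DMSO wells and 100% = positive control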
IEC-6 tox-1 – kills IEC-6 intestinal cells in KLF5 counter-screen. inhibition, % at 5 µM. IEC-6 cytotoxicity, luminescence viability. AID 1825. actives 0.78% (n = 290,000);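 also: 0% = plate median of test compound wells and 100% = cytotoxic reference compound wells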
BaF3 tox – parental Ba/F3 viability inhibition as JAK2V617F counter-screen | inhibition, % at 5.6 µM | AID 1486 | actives 1.1% (n = 220,000) | CellTiter-Glo ATP luminescence;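 active = inhibition above a per-campaign cutoff, the mean inhibition of all tested compounds plus 3 SD, cut at about 27% in these data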;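 also: 0% = DMSO wells and 100% = JAK Inhibitor I control wells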
Ba/F3 V617F tox – reduce viability of Ba/F3 cells dependent on JAK2V617F. Ba/F3 EpoR-JAK2V617F viability, ATP luminescence. inhibition, % at 5.6 µM. actives 1.1% (n = 220,000);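 active = inhibition above the campaign mean plus 3 SD over all tested compounds, cut at about 24% in these data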;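 also: cytokine-independent growth of Ba/F3 cells driven by EpoR plus mutant JAK2; 0% = DMSO-treated cells and 100% = JAK inhibitor I control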
APP 5UTR inh – APP translation inhibition | SH-SY5Y APP 5'UTR-luciferase reporter, luminescence | AID 1285 | actives 0.82% (n = 190,000) | inhibition, % at 2 µM;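 active = inhibition above a set limit, derived from the sample mean plus 3 SD, cut at about 45% in these data; inconclusive = one replicate passes the limit while the other fails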
KLF5 inh – suppresses KLF5 promoter-driven expression. DLD-1 KLF5 promoter-luciferase reporter, luminescence. actives 0.23% (n = 290,000). AID 1700. inhibition, % at 5 µM;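 active = inhibition above a per-plate limit of that plate's mean compound inhibition plus 3 SD, cut at about 60% in these data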;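 also: 0% = DMSO wells and 100% = LY294002 at 200 µM; higher means less KLF5 promoter-driven luciferase light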
KLF5 inh confirm – confirmation of KLF5 inhibitors; shares compounds with KLF5 inh; DLD-1 KLF5 promoter firefly luciferase reporter, luminescence; inhibition, % at 4 µM; actives 79% (n = 610); AID 1834;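 active = inhibition above a set limit taken from the earlier primary screen, cut at about 63% in these data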;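 also: 0% = DMSO wells and 100% = LY294002 at 200 µM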
IEC-6 tox-2 – rat IEC-6 cytotoxicity, KLF5 inhibitor counter-screen; shares compounds with KLF5 inh; IEC-6 rat intestinal cells, viability luminescence; inhibition, % at 4 µM; actives 56% (n = 610); in the data active = inhibition above about 23%;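 also: cells exposed to compounds for 48 hours before viability read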
IEC-6 tox confirm – confirmation of cytotoxic compounds in rat IEC-6 intestinal epithelial cells; shares compounds with IEC-6 tox-1; IEC-6 rat intestinal epithelial viability, luminescence; inhibition, % at 5 µM; actives 63% (n = 1,900); AID 1907;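 also: 0% = vehicle and 100% = reference cytotoxic drug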
* = called active by the depositor; ? = inconclusive; / = no result given. This is a sample that favours compounds with a hit; in the whole collection about 2.1% have one here. Rule as the data show it, unless noted: active = inhibition above about 22%; inactive = the rest.

SMILES	aSyn UTR inh	IEC-6 tox-1	BaF3 tox	Ba/F3 V617F tox	APP 5UTR inh	KLF5 inh	KLF5 inh confirm	IEC-6 tox-2	IEC-6 tox confirm
CCOc1ccc(Cl)cc1S(=O)(=O)N1CCC(C(=O)N2CCCC2)CC1	-2.0	-3.4	/	/	/	-26.9	/	/	/
O=S(=O)(Nc1ncccn1)c1ccc(NC(=S)NCc2cccnc2)cc1	9.7	-2.5	7.6	0.6	6.9	-19.1	/	/	/
CCOc1ccc2c(c1)C(C)=CC(C)(C)N2S(=O)(=O)c1ccc(NC(C)=O)cc1	69.7*	92.4*	/	/	/	73.4*	88.7*	70.8*	71.7*
CCOC(=O)c1[nH]c(C)c(C(=O)Nc2cc(Cl)ccc2C)c1C	-23.8	82.0*	73.2*	73.6*	95.4*	71.8*	67.7*	61.2*	63.1*
COc1ccccc1-c1nnc2sc(-c3ccc(N(C)C)cc3)nn12	98.6*	90.8*	79.7*	81.0*	96.8*	72.1*	90.8*	72.0*	72.2*
COc1ccccc1C(NC(C)=O)c1cc(Cl)c2cccnc2c1O (configuration not stated)	67.5*	61.0*	/	/	/	73.0*	71.0*	81.1*	42.8*
CCCN1CCN(CCCNC(=O)c2cc3c(s2)-c2c(C)cccc2OC3)CC1	8.3	10.5	/	/	/	-29.1	/	/	/
O=C(Nc1ccc(Oc2ccc(C(=O)O)c(C(=O)O)c2)cc1)c1cccs1	-28.7	2.7	-3.2	-3.8	2.3	-17.9	/	/	/
COc1ccccc1NC(=O)C(C/C=C(\C)Cl)C(C)=O (configuration not stated)	-73.3	3.4	-0.9	-1.2	-11.9	-4.0	/	/	/
COc1ccc(N/C=C/C(=O)c2cc(OC)c(OC)c(OC)c2)cc1	?	81.0*	/	/	/	67.9*	72.7*	57.3*	59.0*
Cc1cc(C)c(S(=O)(=O)Nc2ccc3c4c(cccc24)CC3)c(C)c1	106.0*	89.3*	79.4*	76.7*	95.2*	70.5*	84.2*	56.8*	56.1*
CCCCCCCCn1ccc(=N)cc1	61.9*	42.8*	90.5*	98.7*	/	68.2*	53.4	47.5*	43.4*
COc1cc(-c2noc(C)c2/C=C/c2ccc(N)cc2)cc(OC)c1OC	103.8*	95.6*	/	/	/	65.7*	91.4*	73.4*	75.7*
CC(=O)NC(c1ccc2ccccc2c1)c1ccc2cccnc2c1O (configuration not stated)	56.6	98.7*	/	/	/	77.2*	86.9*	79.3*	82.2*
Cc1ccc(CNc2ccc3c(c2)ncn3C(C)(C)C)cc1	-97.4	-1.0	1.4	0.9	-164.6	-177.4	/	/	/
COc1ccc(NC(=O)Cc2ccc(Cl)c(Cl)c2)cn1	-21.6	0.2	2.2	-1.8	-8.7	-16.0	/	/	/
Cc1ccc(N2CC(C(=O)N3CCCCCC3)CC2=O)cc1 (configuration not stated)	1.2	-6.0	/	/	/	-24.6	/	/	/
COc1ccc(-n2nnnc2-c2cccc(OC)c2)cc1	64.3*	84.5*	71.4*	77.8*	91.3*	76.6*	85.9*	58.4*	58.9*
O=C(CN1C(=O)NC2(CCCC2)C1=O)Nc1ccccc1F	-12.2	4.9	4.3	2.0	-0.4	109.1*	0.9	-7.1	/
COc1ccc(C(=O)c2cc([N+](=O)[O-])ccc2N2CCOCC2)cc1	?	84.9*	93.7*	91.8*	92.8*	77.3*	82.8*	66.2*	64.0*
COc1ccc(-n2cc(-c3ccc(OC)c(OC)c3)[nH]c2=S)cc1	-7.5	1.3	0.8	-4.4	-12.6	-54.2	/	/	/
CC1CCCN(C(=O)c2ccc(NS(=O)(=O)c3cccc([N+](=O)[O-])c3)cc2)C1 (configuration not stated)	7.4	/	/	/	/	/	/	/	/
NS(=O)(=O)OCCCc1ccccc1	5.9	-0.1	/	/	/	-8.1	/	/	/
COc1cc2c(c(OC)c1OC)-c1ccc(OC)c(=O)cc1C(NC(C)=O)CC2 (configuration not stated)	74.8*	94.2*	/	/	/	71.5*	87.8*	82.3*	80.1*
CCOC(=O)Cn1c2c(c(=N)c3c1CCC3)CCCC2	-15.4	-3.5	8.6	0.7	3.0	3.1	/	/	/
SMILES	aSyn UTR inh	IEC-6 tox-1	BaF3 tox	Ba/F3 V617F tox	APP 5UTR inh	KLF5 inh	KLF5 inh confirm	IEC-6 tox-2	IEC-6 tox confirm
Oc1ccc(N=Nc2ccccc2C(F)(F)F)c2cccnc12	71.6*	44.6*	/	/	/	62.5*	85.8*	7.6	13.7
COc1ccc2c(c1)C(C)=CC(C)(C)N2S(=O)(=O)c1ccc(NC(C)=O)cc1	70.6*	90.1*	/	/	/	81.4*	87.7*	59.1*	56.6*
COc1ccc(S(=O)(=O)Cc2ccc(C(=O)NCc3ccccc3OC)o2)cc1	3.5	-11.2	/	/	/	-15.2	/	/	/
CC[n+]1c(/C=C2\Sc3ccccc3N2C)ccc2cccc(C)c21	115.8*	70.7*	104.1*	101.9*	51.9*	68.3*	114.9*	55.5*	63.8*
Oc1ccc(-c2nc(-c3ccc(O)c(O)c3)cs2)cc1	35.8	-1.3	81.0*	88.3*	93.6*	68.9*	48.1	-1.4	/
Cn1c(COc2ccccc2O)[n+](C)c2ccccc21	12.0	5.6	/	/	/	-13.9	/	/	/
COc1ccc(OC)c2[nH]c(C(=O)N/N=C/c3ccccc3O)cc12	3.8	12.3	/	/	/	96.1*	90.5*	-3.8	/
COc1ccc2c(c1)C=C(CN1CCC(CO)(CCc3ccccc3)CC1)CO2	7.9	-4.1	4.2	-3.2	-11.2	9.4	/	/	/
COc1ccc(/C=C/c2nc3ccccc3n2C)cc1	108.8*	11.5	30.8*	26.0*	19.2	67.5*	95.5*	33.6*	/
O=C(Nc1nc(-c2ccccc2)cs1)C1COc2ccccc2O1 (configuration not stated)	-31.3	2.0	2.7	1.2	3.1	4.0	/	/	/
COc1cc(-c2noc(C)c2C#Cc2ccccn2)cc(OC)c1OC	85.8*	81.9*	/	/	/	62.3*	70.9*	60.7*	61.6*
COc1ccccc1N=Nc1ccc(O)c2ncccc12	36.6	3.7	/	/	/	74.7*	46.8	1.4	/
O=C(NNC(=O)C12CC3CC(CC(O)(C3)C1)C2)c1csc(N2CCOCC2)n1	2.8	9.7	/	/	/	-23.7	/	/	/
CCCCCCCCCCn1ccc(=N)cc1	106.5*	65.5*	100.3*	99.0*	/	86.5*	70.2*	62.3*	72.4*
CC1CCN(Cc2c(C(=O)N/N=C/c3cc(Br)ccc3O)nnn2-c2nonc2N)CC1	77.1*	57.0*	/	/	/	70.3*	84.2*	42.4*	61.8*
